# What was measured:
# Test in all cases: PBM binding z-score (relative to random genomic background probes); higher = stronger binding; sequences stand for … in GC…GCGATTGACAGCGTAGAATGAAGG
# [1] = test system: FXR:RXRa (NR concentration 270 nM, RXRa partner concentration 90 nM)
# Outline: (§1)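 The probes on custom Agilent 4×180K protein-binding microarrays were double-stranded, with 34-nt variable regions bearing direct-repeat seeds, single-nucleotide variants, half-site ablations and random human genomic background sequences. Incubation lasted 1 h with ligand-free nuclear receptor dimers in PBS pH 7.4, 2% milk, 0.02% Triton X-100, 1 mM DTT, 0.2 mg/mL BSA and 0.4 mg/ml salmon testes DNA. Antibodies against each partner (one per run) detected bound dimers, and fluorescence scans were regression-normalized. Binding z-scores take the random background probes as reference.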
# [2] = test system: LXRa:RXRa (NR concentration 270 nM, RXRa partner concentration 90 nM)
# Outline: as §1
# [3] = test system: LXRa homodimer (NR concentration 270 nM)
# Outline: as §1
# [4] = test system: LXRb:RXRa (NR concentration 270 nM, RXRa partner concentration 90 nM)
# Outline: as §1
# [5] = test system: LXRb homodimer (NR concentration 270 nM)
# Outline: as §1
# [6] = test system: PPARa:RXRa (NR concentration 270 nM, RXRa partner concentration 90 nM)
# Outline: as §1
# [7] = test system: PPARg:RXRa (NR concentration 180 nM, RXRa partner concentration 90 nM)
# Outline: as §1
# [8] = test system: PPARg:RXRa 270nM:90nM, anti-RXR (NR concentration 270 nM, RXRa partner concentration 90 nM)
# Outline: as §1
# [9] = test system: PPARg:RXRa 30nM:10nM, anti-RXR (NR concentration 30 nM, RXRa partner concentration 10 nM)
# Outline: as §1
# [10] = test system: PPARg:RXRa 90nM:30nM, anti-RXR (NR concentration 90 nM, RXRa partner concentration 30 nM)
# Outline: as §1
# [11] = test system: PPARg:RXRa DBDmut IVT, anti-RXR (DBD mutation: RXRa K156A/R161A, NR concentration 270 nM, RXRa partner concentration 90 nM)
# Outline: as §1
# [12] = test system: PPARg:RXRa IVT, anti-PPARg (NR concentration 270 nM, RXRa partner concentration 90 nM)
# Outline: as §1
# [13] = test system: PPARg DBDmut:RXRa IVT, anti-PPARg (DBD mutation: PPARg1 K132A/R137A, NR concentration 270 nM, RXRa partner concentration 90 nM)
# Outline: as §1
# [14] = test system: PPARg DBDmut IVT, anti-PPARg (DBD mutation: PPARg1 K132A/R137A, NR concentration 270 nM)
# Outline: as §1
# [15] = test system: PPARg homodimer (NR concentration 180 nM)
# Outline: as §1
# [16] = test system: PXR:RXRa (NR concentration 270 nM, RXRa partner concentration 90 nM)
# Outline: as §1
# [17] = test system: PXR homodimer (NR concentration 270 nM)
# Outline: as §1
# [18] = test system: RARa:RXR (NR concentration 270 nM, RXRa partner concentration 90 nM)
# Outline: as §1
# [19] = test system: RARa homodimer (NR concentration 270 nM)
# Outline: as §1
# [20] = test system: RARb:RXRa (NR concentration 270 nM, RXRa partner concentration 90 nM)
# Outline: as §1
Sequence,PBM binding z-score [1],PBM binding z-score [2],PBM binding z-score [3],PBM binding z-score [4],PBM binding z-score [5],PBM binding z-score [6],PBM binding z-score [7],PBM binding z-score [8],PBM binding z-score [9],PBM binding z-score [10],PBM binding z-score [11],PBM binding z-score [12],PBM binding z-score [13],PBM binding z-score [14],PBM binding z-score [15],PBM binding z-score [16],PBM binding z-score [17],PBM binding z-score [18],PBM binding z-score [19],PBM binding z-score [20]
ATCTCTAGGTAAAGATAGGTCAGTGAATGCAAAT,0.743,5.46,1,2.53,0.609,1.87,0.963,1.24,0.668,0.741,2.37,2.45,1.34,1.35,1.17,1.05,0.597,1.52,1.54,1.81
ACTAGCAGGCCAAGGGTCACTCGAGATTAGTCCG,2.44,2.89,0.209,2.6,-0.293,4.51,7.9,7.44,6.36,8.11,1.3,3.54,-0.0207,-0.0831,2.15,3.15,-0.376,3.97,0.545,3.48
TCTTGTAGATCAATAGAGGTTAAGAGAGTGCGCT,1.02,3.23,0.39,1.56,-0.263,1.97,0.0918,1.53,2.37,2.22,1.67,1.07,0.505,0.44,0.687,3.92,0.241,1.73,0.69,0.738
CCTAGTTGGTAAAGGTCACACACGCTATAGGTAC,6.25,5.71,4.56,5.64,2.13,5.93,5.47,6.3,4,5.63,1.96,4.31,1.8,2.57,5.56,5.79,2.18,6.31,3.99,5.22
ATCTCTAGGTAAAGATAGTTCAGCGAATGCAAAT,0.212,4.41,0.481,0.836,0.431,0.777,0.334,0.42,0.395,0.368,2.37,1.47,0.72,1.31,0.488,0.995,0.643,0.739,1.34,0.964
TAGCCTAGGTCAGATCGGGCCAGCATACGCTATA,2.37,0.982,-0.589,0.386,-0.807,1.52,0.739,0.901,-0.0521,0.135,0.377,1.4,-0.988,-0.801,0.0554,0.945,-0.628,1.3,-0.92,3.09
CAAACTAGGTCTCAGAGGTCAAAGTCCGTGCGTA,4.78,5.2,5.13,4.97,1.8,5.18,4.67,5.17,2.69,4.41,5.55,5.54,0.45,0.559,2.98,5.51,2.93,5.67,1.38,3.88
CCTGCTAGGTAAATGGTCAGCTAAAGCAGCTCGC,-0.299,-0.376,-0.748,-0.628,-0.539,-0.0599,0.476,1.64,0.189,1.31,1.07,0.489,-1.23,-1.53,0.311,-0.268,-0.537,-0.118,-0.6,0.261
TCTCGGAGGATACGAAAGGTCAGAGCTCGACATC,2.69,4.17,2.95,3.22,-0.148,3.68,1.75,3.37,2.63,3.04,1.32,1.03,-1.04,-0.436,2.71,3.67,0.308,4.51,0.99,3.69
TGTCAAAGTGCAAAGGTAACGTAAGTATCCACAC,1.4,1.63,-0.525,1.5,-0.151,3.32,5.23,5.16,2.4,4.4,0.00516,2.98,0.574,0.92,1.09,1.76,0.397,2.57,0.0756,2.38
CATACAGGGTCAGCTGGGCCAGAGTAGGGACGGC,4.32,3.28,-0.0929,2.08,0.0372,4.46,2.85,3.35,0.594,2.16,1.23,2.66,0.246,0.292,1.52,2.22,-0.145,2.81,0.258,4.08
TCTCGGAGAACACGAAGGTCAGAGCTTTCCAGAG,-0.456,0.775,-0.321,0.915,-0.994,1.59,0.33,1.41,2.09,1.74,1.08,0.106,-2.09,-1.27,0.419,1.29,-0.535,1.67,-0.665,2.49
CGAACTGGGTCAAGGACAGTGAATCTCCGCACGC,2.51,1.36,-0.258,1.24,-0.484,4.39,6.95,6.03,2.89,5.37,7.45,7.82,5.86,3.4,1.92,1.28,-0.104,1.94,0.123,3.39
CCTCAGAGGACAACAGGAGGTCAGAGCTGCCAGA,1.05,2.25,2.4,1.34,-0.195,2.09,0.662,0.51,-0.374,-0.163,0.559,0.422,-0.428,-1.85,1.69,2.04,0.295,2.24,0.569,3.46
TGAATGAGGTTATAAGATCAGAGAACGTTGCAAA,1.28,1.23,-0.332,0.897,-0.296,2.62,1.45,1.83,1.04,1.35,0.837,1.71,0.635,0.498,0.196,0.687,-0.71,1.18,-0.143,0.975
TCTTGTAGATCAAAGGTTAAGCAAGCCGAAGCCT,1.32,2.21,0.224,2.12,-0.28,5.08,8.51,8.42,9.42,9.87,2.3,4.26,1.03,0.316,0.998,2.14,-0.0892,3.34,-0.483,2.11
TTACCAAGCTGAAAGGTCGTTGATGCACGCCTTG,0.616,0.94,-0.316,1.04,-1.11,2.08,1.29,3.29,1.06,2.53,-0.529,0.156,-0.407,-0.623,0.193,1.72,-0.0821,1.66,-0.928,1.36
TCATATAGGTAAACACGTGAAAGTCCGTAAGTTA,0.505,0.566,0.235,0.56,0.236,1.33,1.16,2.12,3.63,2.89,4.07,2.96,0.9,1.04,0.24,0.722,0.241,0.769,1.1,0.364

# From the supplement of paper PMC6555819
